A number with no mark means an inactive call. Records with an inconclusive call do not appear. Active and inactive are the calls of the source. Unless noted, the call rests on the fitted dose curve.

The target in test [1] is Thyrotropin receptor (Homo sapiens) (UniProt P16473). Put plainly: qHTS assay to identify small molecule agonists of the thyroid stimulating hormone receptor (TSHR) signaling pathway (AID 1224843). Further: nearly all actives have a fitted effect of over 45% in size. The essentials: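 Screening of the Tox21 10K collection used HEK293 cells engineered with TSHR at 800 cells per well. After a 30-min room-temperature compound exposure, HTRF cAMP reagents were added and fluorescence recorded 1 h later.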

The nature of test [2]: qHTS assay to identify small molecule agonists of the hypoxia (HIF-1) signaling pathway - cell viability counter screen (AID 1224844). Further: nearly all actives have a fitted effect of over 50% in size. The essentials:
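Tox21 10K compounds were added to HRE-bla ME-180 cells (0.5% dialyzed FBS) and incubated 17 hrs at 37C; ATP-based CellTiter-Glo luminescence then reported cell viability in the same wells.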
For orientation: qHTS replaces the single test concentration by a dilution series.

The nature of test [3]: qHTS assay to identify small molecule agonists of H2AX (AID 1224845; active means well fitted activation curve with a large enough effect in the signal ratio in the repeat runs, not every such curve was filed as active; the % refers to the signal ratio). The essentials: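 Phospho-H2AX Ser139 measured by HTRF (ex 320 nm; em 665 and 620 nm) after 24 hr antibody incubation. Compounds, 15 concentrations, 0.76% DMSO, were applied to CHO-K1 cells for 3hr at 37C before lysis.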
Test [4] can be described thus: qHTS assay to identify small molecule agonists of the hypoxia (HIF-1) signaling pathway (AID 1224846; active means well fitted activation curve with a large enough effect in the signal ratio in the repeat runs, not every such curve was filed as active; the % refers to the signal ratio). The essentials: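 Steps: seed ME-180 HRE-bla cells (2,000/well, 0.5% dialyzed FBS); incubate 5 hrs at 37C; pin-transfer compounds or DMSO; incubate 17 hrs; add LiveBLAzer B/G substrate CCF4-AM; measure reporter activation by FRET.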
Test [5] can be described thus: qHTS assay to identify small molecule antagonists of the estrogen related receptor (ERR) signaling pathway from Tox21 library (AID 1224848; active means well fitted curve in the direction sought with a large enough effect in the repeat runs; an effect the other way counts as inactive or inconclusive; further: nearly all actives have a fitted effect of over 50% in size; further: potency means the concentration at half of the fitted maximal effect). The gist of the method:
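Antagonist-mode screen of the Tox21 10K library in an NTP-provided ERR reporter cell line; 18 h compound exposure at 37 C, luminescence measured with ONE-Glo.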

Test [6] is described as follows: qHTS assay to identify small molecule agonists of the estrogen related receptor (ERR) signaling pathway from Tox21 library (AID 1224849). Further: nearly all actives have a fitted effect of over 15% in size. Particulars: ERR reporter cell line, ONE-Glo luciferase, 18 h; at 92.4 µM (top of the series) unless noted. The essentials: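 Agonist signal is luciferase luminescence from an ERR reporter cell line treated 18 h at 37 C with DMSO-dissolved compounds, read 30 min after ONE-Glo addition at room temperature.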

Test [7] in a line: qHTS RealTime-Glo MT Cell Viability Assay in HepG2 cells - 24 hour (AID 1224867; active means well fitted curve in the direction sought with a large enough effect in the repeat runs; an effect the other way counts as inactive or inconclusive; further: nearly all actives have a fitted effect of over 50% in size). The essentials:
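Cells + NanoLuc/prosubstrate dispensed (600 cells/well) → 5 h at 37 C/5% CO2 → compounds in DMSO transferred → 40 h incubation at 37 C, luminescence read at 0, 8, 16, 24, 32, 40 h.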

Test [8] is described as follows: qHTS RealTime-Glo MT Cell Viability Assay in HEK293 cells - 32 hour (AID 1224868; active means well fitted curve in the direction sought with a large enough effect in the repeat runs; an effect the other way counts as inactive or inconclusive; further: top concentration of the series differs between compounds; nearly all actives have a fitted effect of over 50% in size). The gist of the method:
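Tox21 10K qHTS, HEK293, 600 cells/well, RealTime-Glo reagent co-dispensed with cells; 5 h preincubation, compound by pintool, 37 C, luminescence at 0–40 h.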

Test [9] is described as follows: A CellTox Green Cytotoxicity Assay to monitor cytotoxicity in HEK293 cells - 0 hour (AID 1224869; active means well fitted curve in the direction sought with a large enough effect in the repeat runs; an effect the other way counts as inactive or inconclusive; further: nearly all actives have a fitted effect of over 50% in size). The gist of the method:
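Cytotoxicity was tracked continuously in HEK293 cells by a DNA-binding dye excluded from viable cells. Compounds were transferred in DMSO 5 h after seeding; fluorescence was recorded at intervals up to 40 h.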

Test [10] in a line: qHTS assay to identify small molecule agonists of H2AX - cell viability counter screen (AID 1224847).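 Further: wild-type CHO-K1 cells; top concentration of the series differs between compounds; nearly all actives have a fitted effect of over 30% in size.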 The essentials:
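For this counter screen, overnight-attached CHO-K1 cells received test compounds (15 concentrations, 0.76% DMSO final); 3 hr later at 37C, CellTiter-Glo reagent was added and luminescence recorded after 30 min at room temperature.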
On the % scale 0 is the no-effect control and ±100 the full control effect.

Thyrotropin receptor (Homo sapiens), sequence (P16473 whole entry, looked up): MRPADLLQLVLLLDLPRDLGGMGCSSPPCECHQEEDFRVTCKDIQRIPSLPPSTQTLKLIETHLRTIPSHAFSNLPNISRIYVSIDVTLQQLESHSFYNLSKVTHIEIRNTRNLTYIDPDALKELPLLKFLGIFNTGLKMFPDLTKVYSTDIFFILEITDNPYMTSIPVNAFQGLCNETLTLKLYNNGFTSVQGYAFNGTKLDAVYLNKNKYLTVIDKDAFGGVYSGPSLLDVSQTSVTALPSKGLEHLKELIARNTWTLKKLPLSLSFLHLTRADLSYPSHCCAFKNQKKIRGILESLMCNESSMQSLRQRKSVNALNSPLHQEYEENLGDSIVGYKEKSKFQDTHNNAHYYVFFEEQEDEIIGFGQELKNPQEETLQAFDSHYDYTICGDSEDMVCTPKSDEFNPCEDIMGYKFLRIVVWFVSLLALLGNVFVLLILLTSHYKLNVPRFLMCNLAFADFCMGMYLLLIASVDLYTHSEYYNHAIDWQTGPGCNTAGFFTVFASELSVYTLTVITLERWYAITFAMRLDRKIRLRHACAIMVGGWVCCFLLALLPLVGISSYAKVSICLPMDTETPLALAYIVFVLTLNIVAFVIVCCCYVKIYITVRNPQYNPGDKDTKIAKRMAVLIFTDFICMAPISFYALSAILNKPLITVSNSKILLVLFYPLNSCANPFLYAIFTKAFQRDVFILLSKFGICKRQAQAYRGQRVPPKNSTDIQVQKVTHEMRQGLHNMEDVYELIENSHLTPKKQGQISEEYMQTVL

On to `CC(C)NC(=O)NC(C)C`, for which the Potency result in test [1], in test [2], in test [5], in test [7], in test [8] and in test [9] was “inactive” in each case. The call in test [3] and in test [4] was inactive. Also, the activity change, positive = activation in test [6] was -2.14%.

With `NS(=O)(=O)c1ccccc1Cl`, the Potency result in test [1], in [2], in test [10], in test [5], in [7] and in [9] was “inactive” in each case. The result in [3] and in [4] was inactive. In addition, the activity change, positive = activation in test [6] is 2.78%.

In the case of `COC(=O)NN`, the Potency result in [1], in test [2], in test [10], in [5], in [7] and in test [9] was “inactive” throughout. Also, the molecule was classed as inactive in [3] and in test [4]. In test [6], the activity change, positive = activation was -24.9%.

As for `COc1ccc2c(c1)c(CC(=O)OCC(=O)O)c(C)n2C(=O)c1ccc(Cl)cc1`, the Potency result in test [1], in test [2], in test [10], in test [5], in test [7] and in test [9] was “inactive” in each case. Also, the molecule was called inactive in test [3] and in [4]. Also, the activity change, positive = activation in [6] is 3.06% [at 42.5 µM].

With `CC(C)(CC(=O)O)C(=O)O`, the Potency entry in test [1], in test [2], in test [10], in test [5], in test [7] and in [9] was “inactive” in each case. For the same molecule, the result in test [3] and in test [4] was inactive. For the same molecule, the activity change, positive = activation in [6] was 3.63%.

Consider `CCCCCCCCCCCCCC=O`, for which the values for the activation in test [1] and in test [4] were 4.61% [at 8.39 µM] and -0.206% [at 7.01 µM], respectively. Besides, the activity change, negative = cytotoxicity is 0.368% [at 6.97 µM] in test [2], 0.845% [at 14 µM] in [10] and -6.68% [at 6.97 µM] in test [7]. Moreover, the activation (H2AX phosphorylation) in test [3] is -4.49% [at 14 µM]. For the same molecule, in [5], the activity, negative = inhibition is -0.715% [at 8.39 µM]. In addition, the activity change, positive = activation in test [6] is -0.514% [at 8.39 µM]. In addition, the cytotoxicity in [9] is -4.46% [at 6.97 µM].

Turning to `CCCCNC(=O)NCCCC`, the Potency result in test [1], in test [2], in test [5], in test [7], in test [8] and in test [9] was “inactive” each time. The outcome in test [3] and in test [4] was inactive. Also, the activity change, positive = activation in test [6] is 12.5%.

As to `CC(C)CCCC(C)N` (stereo not drawn), the Potency entry in test [1], in [2], in test [10], in test [5], in [7] and in test [9] was “inactive” in each case. In addition, the outcome in test [3] and in [4] was inactive.

Consider `CCOC(=O)c1cccc(N)c1`, for which the Potency result in [1], in test [2], in test [10], in [5], in test [7] and in test [8] was “inactive” throughout. For the same molecule, the Potency entry in test [9] was “inactive”. Moreover, the call in test [3] and in test [4] was inactive. Moreover, the activity change, positive = activation in [6] is -2.77% [at 42.5 µM].

`N[C@H](C(=O)O)c1ccc(O)cc1`: the Potency result in test [1] and in [10] was “inactive” in each case. For the same molecule, the results for the activity change, negative = cytotoxicity in test [2] and in [7] were 4.56% [at 15.8 µM] and -0.341% [at 15.8 µM], respectively. In addition, the result in test [3] was inactive. Besides, the activation in [4] was 0.0786% [at 15.8 µM]. Also, in test [5], the activity, negative = inhibition is 2.86% [at 19 µM]. Further, the activity change, positive = activation in [6] is 1.6% [at 19 µM]. Also, the cytotoxicity in [9] is -2.5% [at 15.8 µM].

Turning to `COc1c(N2C[C@@H]3CCCN[C@@H]3C2)c(F)cc2c(=O)c(C(=O)O)cn(C3CC3)c12`, the Potency entry in test [1], in [2], in test [10], in [5], in test [7] and in test [9] was “inactive” in each case. The outcome in test [3] and in test [4] was inactive.

As to `C[C@H](NC(CCc1ccccc1)C(=O)O)C(=O)N1CCC[C@H]1C(=O)O` (stereo partly drawn), the Potency result in test [1], in test [2], in test [10], in test [7] and in test [9] was “inactive” in each case. For the same molecule, the call in test [3] and in test [4] was inactive. In addition, the Potency in test [5] is 5.96 µM (active). The activity change, positive = activation in test [6] is -0.914% [at 42.5 µM].

For `ClC(Cl)(Br)Br`, the Potency result in [1], in test [2], in [10], in test [5], in test [7] and in [9] was “inactive” in each case. Besides, the molecule was classed as inactive in test [3] and in test [4]. Also, the activity change, positive = activation in test [6] was 1.45%.

Regarding `COc1cc(C(=O)N2CCCCCCC2)cc(OC)c1OC`, the Potency result in [1], in test [2], in test [5], in [7], in [8] and in [9] was “inactive” each time. Further, the call in test [3] and in test [4] was inactive. Further, the activity change, positive = activation in test [6] was 8.77% [at 42.5 µM].

Take `Cc1[nH]c(=O)c(C#N)cc1-c1ccc2nccn2c1`: the Potency entry in test [1], in test [2], in test [10], in test [7], in test [8] and in test [9] was “inactive” each time. For the same molecule, the outcome in [3] and in [4] was inactive.

As for `Cc1cc2c(cc1S(N)(=O)=O)S(=O)(=O)CCC2`, the Potency entry in test [1], in [2], in test [5], in test [7], in test [8] and in test [9] was “inactive” each time. For the same molecule, the result in [3] and in [4] was inactive. Moreover, the activity change, positive = activation in [6] is 2.29% [at 42.5 µM].

For `CCC(C)C1CCCCC1=O` (stereo not drawn), the Potency entry in [1], in test [2], in test [10], in [5], in [7] and in test [9] was “inactive” each time. Also, the outcome in [3] and in [4] was inactive. The activity change, positive = activation in test [6] is 3.66%.

For `N=C(N)c1ccc(OCCCOc2ccc(C(=N)N)cc2)cc1`, the Potency result in [1], in test [2], in test [10], in test [5], in [7] and in test [8] was “inactive” in each case. The Potency entry in test [9] was “inactive”. In addition, the molecule was called inactive in test [3] and in test [4].

Consider `COC(=O)c1cc(C(=O)OC)cc(S(=O)(=O)O)c1`, for which the Potency entry in [1], in [2], in test [5], in test [7], in test [8] and in test [9] was “inactive” throughout. Further, the result in test [3] and in test [4] was inactive. The activity change, positive = activation in test [6] was 0.501%.

Take `CO/N=C(/C(=O)N[C@@H]1C(=O)N2C(C(=O)OCOC(=O)C(C)(C)C)=C(C)CS[C@H]12)c1csc(N)n1`: the Potency entry in test [1], in test [2], in [10], in test [5], in test [7] and in test [9] was “inactive” throughout. The result in test [3] and in test [4] was inactive. Also, in test [6], the activity change, positive = activation was 4.91% [at 42.5 µM].
